Test results from the supplement of paper PMC11732987, “Enantioselective OTUD7B fragment discovery through chemoproteomics screening and high-throughput optimisation” (Communications Chemistry, 2025).

Key:
Test in all cases: log2 ratio of Biotin-Ahx-Ub-VS probe labelling (fragment/DMSO); higher = less target engagement (more negative = stronger competition), active = hit call of the paper (q ≤ 0.05, log2 ratio ≤ -1)
Conditions in all cases: compound concentration: 200 uM; treatment time: 3 h
USP9X = USP9X (UniProt Q93008)
How it was run: (§1)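 HEK293T lysate, 495 µg per sample in Tris/CHAPS/IGEPAL buffer with protease inhibitors, was treated in triplicate with fragment at 200 µM or vehicle for 3 h and then with Biotin-Ahx-Ub-VS at 0.5 µM final for 1 h. Labelled DUBs were NeutrAvidin-enriched, digested with LysC and trypsin, and run by diaPASEF LC-MS/MS. Spectronaut label-free quantities were global-median-normalised, and values are average log2 fragment/vehicle ratios by unpaired t-test on proteins with ≥2 unique peptides.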

UniProt O00487 = biological target: UniProt O00487
How it was run: as §1

UniProt O00507 = biological target: UniProt O00507
How it was run: as §1

UniProt P51784 = biological target: UniProt P51784
How it was run: as §1

UniProt Q5T2D3 = biological target: T1, UniProt Q5T2D3
T1 sequence (whole entry): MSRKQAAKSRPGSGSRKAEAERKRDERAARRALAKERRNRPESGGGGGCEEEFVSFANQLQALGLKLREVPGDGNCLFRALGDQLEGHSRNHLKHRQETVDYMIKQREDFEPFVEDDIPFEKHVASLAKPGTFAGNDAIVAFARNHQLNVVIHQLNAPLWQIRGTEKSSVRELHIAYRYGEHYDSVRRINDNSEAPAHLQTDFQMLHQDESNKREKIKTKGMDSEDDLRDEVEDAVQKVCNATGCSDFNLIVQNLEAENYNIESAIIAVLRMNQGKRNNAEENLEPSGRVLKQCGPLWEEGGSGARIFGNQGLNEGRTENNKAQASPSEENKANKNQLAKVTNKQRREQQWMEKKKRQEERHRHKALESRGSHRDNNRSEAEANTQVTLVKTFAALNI
How it was run: as §1

UniProt Q8TE49 = biological target: T2, UniProt Q8TE49
T2 sequence (whole entry): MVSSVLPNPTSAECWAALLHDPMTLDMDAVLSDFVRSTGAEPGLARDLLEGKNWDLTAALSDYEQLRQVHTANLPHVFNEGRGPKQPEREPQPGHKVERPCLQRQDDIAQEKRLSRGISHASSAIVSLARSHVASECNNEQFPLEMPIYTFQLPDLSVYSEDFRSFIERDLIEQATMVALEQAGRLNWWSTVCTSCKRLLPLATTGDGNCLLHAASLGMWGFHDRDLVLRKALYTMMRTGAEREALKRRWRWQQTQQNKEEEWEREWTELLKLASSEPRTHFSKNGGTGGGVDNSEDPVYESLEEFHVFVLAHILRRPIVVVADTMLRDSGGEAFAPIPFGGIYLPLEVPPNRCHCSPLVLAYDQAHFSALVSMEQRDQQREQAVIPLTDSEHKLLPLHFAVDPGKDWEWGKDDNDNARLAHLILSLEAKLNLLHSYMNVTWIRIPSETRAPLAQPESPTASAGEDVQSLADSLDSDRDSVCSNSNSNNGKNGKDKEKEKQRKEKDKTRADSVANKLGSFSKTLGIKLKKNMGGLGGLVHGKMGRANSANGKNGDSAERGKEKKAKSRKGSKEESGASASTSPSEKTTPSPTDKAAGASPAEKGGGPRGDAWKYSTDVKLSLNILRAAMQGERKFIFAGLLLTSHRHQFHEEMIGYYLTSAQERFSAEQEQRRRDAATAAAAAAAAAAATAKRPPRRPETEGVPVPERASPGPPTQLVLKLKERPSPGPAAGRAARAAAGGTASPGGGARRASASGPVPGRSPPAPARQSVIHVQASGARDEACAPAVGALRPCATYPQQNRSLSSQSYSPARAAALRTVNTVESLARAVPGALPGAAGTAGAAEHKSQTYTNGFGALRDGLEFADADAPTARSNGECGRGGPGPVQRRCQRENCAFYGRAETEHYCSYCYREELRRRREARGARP
How it was run: as §1

UniProt Q9P2H5 = biological target: T3, UniProt Q9P2H5
T3 sequence (whole entry): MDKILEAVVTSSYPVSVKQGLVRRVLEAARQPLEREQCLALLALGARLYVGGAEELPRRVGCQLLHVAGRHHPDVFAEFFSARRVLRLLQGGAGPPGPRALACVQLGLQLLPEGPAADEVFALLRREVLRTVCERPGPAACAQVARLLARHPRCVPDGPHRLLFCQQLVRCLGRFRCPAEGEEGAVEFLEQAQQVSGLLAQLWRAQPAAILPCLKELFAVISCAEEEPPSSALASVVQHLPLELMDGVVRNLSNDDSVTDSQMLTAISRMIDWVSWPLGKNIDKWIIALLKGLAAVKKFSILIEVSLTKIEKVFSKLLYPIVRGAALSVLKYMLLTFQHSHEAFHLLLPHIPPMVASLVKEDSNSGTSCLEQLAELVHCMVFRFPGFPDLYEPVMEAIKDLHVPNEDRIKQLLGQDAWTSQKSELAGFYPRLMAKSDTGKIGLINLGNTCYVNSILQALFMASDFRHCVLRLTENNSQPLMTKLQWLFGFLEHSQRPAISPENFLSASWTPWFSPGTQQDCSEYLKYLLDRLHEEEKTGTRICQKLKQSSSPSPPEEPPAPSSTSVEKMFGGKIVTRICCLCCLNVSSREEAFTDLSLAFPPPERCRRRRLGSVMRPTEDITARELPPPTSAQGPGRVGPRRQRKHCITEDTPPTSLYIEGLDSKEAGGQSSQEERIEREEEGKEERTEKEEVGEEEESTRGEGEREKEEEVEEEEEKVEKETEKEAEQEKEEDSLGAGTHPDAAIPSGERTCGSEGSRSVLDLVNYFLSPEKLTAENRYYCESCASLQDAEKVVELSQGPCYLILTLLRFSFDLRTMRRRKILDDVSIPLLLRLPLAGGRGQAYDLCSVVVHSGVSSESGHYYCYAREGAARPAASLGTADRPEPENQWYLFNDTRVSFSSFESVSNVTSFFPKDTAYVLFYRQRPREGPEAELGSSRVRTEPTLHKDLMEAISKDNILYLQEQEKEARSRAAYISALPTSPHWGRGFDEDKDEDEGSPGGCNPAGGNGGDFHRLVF
How it was run: as §1

UniProt Q9UGI0 = biological target: T4, UniProt Q9UGI0
T4 sequence (whole entry): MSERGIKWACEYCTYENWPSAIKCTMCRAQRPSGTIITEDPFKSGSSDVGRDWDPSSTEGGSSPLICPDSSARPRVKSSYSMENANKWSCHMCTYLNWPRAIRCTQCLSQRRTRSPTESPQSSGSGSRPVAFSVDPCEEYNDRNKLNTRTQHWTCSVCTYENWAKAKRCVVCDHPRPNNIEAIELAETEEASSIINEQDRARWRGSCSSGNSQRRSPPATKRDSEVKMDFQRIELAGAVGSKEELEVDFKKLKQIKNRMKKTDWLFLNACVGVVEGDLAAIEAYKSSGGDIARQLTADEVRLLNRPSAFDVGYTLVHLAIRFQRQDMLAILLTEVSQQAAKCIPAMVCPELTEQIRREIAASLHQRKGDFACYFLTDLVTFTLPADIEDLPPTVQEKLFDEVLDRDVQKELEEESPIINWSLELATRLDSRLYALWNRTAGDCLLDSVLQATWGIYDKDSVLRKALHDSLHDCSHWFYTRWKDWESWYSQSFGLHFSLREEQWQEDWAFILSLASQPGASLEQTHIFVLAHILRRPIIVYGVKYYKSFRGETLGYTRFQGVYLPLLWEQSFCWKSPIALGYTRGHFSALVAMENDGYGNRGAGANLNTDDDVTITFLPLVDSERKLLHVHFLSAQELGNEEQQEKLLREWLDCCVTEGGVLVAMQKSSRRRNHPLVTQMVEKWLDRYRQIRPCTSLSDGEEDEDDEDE
How it was run: as §1

YOD1 = biological target: T5, YOD1 (UniProt Q5VVQ6)
T5 sequence (whole entry): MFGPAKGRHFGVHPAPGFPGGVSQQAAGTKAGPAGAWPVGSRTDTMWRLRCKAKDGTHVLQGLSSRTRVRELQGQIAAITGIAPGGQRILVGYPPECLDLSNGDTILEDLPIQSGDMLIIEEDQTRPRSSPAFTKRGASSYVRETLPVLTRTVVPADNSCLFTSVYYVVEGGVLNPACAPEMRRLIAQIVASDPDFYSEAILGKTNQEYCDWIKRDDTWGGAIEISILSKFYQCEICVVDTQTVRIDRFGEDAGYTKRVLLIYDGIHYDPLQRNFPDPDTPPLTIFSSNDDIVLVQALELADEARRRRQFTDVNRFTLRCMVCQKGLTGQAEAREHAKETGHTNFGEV
How it was run: as §1

Measured: log2 ratio of Biotin-Ahx-Ub-VS probe labelling

UniProt O00507, sequence (O00507 whole entry): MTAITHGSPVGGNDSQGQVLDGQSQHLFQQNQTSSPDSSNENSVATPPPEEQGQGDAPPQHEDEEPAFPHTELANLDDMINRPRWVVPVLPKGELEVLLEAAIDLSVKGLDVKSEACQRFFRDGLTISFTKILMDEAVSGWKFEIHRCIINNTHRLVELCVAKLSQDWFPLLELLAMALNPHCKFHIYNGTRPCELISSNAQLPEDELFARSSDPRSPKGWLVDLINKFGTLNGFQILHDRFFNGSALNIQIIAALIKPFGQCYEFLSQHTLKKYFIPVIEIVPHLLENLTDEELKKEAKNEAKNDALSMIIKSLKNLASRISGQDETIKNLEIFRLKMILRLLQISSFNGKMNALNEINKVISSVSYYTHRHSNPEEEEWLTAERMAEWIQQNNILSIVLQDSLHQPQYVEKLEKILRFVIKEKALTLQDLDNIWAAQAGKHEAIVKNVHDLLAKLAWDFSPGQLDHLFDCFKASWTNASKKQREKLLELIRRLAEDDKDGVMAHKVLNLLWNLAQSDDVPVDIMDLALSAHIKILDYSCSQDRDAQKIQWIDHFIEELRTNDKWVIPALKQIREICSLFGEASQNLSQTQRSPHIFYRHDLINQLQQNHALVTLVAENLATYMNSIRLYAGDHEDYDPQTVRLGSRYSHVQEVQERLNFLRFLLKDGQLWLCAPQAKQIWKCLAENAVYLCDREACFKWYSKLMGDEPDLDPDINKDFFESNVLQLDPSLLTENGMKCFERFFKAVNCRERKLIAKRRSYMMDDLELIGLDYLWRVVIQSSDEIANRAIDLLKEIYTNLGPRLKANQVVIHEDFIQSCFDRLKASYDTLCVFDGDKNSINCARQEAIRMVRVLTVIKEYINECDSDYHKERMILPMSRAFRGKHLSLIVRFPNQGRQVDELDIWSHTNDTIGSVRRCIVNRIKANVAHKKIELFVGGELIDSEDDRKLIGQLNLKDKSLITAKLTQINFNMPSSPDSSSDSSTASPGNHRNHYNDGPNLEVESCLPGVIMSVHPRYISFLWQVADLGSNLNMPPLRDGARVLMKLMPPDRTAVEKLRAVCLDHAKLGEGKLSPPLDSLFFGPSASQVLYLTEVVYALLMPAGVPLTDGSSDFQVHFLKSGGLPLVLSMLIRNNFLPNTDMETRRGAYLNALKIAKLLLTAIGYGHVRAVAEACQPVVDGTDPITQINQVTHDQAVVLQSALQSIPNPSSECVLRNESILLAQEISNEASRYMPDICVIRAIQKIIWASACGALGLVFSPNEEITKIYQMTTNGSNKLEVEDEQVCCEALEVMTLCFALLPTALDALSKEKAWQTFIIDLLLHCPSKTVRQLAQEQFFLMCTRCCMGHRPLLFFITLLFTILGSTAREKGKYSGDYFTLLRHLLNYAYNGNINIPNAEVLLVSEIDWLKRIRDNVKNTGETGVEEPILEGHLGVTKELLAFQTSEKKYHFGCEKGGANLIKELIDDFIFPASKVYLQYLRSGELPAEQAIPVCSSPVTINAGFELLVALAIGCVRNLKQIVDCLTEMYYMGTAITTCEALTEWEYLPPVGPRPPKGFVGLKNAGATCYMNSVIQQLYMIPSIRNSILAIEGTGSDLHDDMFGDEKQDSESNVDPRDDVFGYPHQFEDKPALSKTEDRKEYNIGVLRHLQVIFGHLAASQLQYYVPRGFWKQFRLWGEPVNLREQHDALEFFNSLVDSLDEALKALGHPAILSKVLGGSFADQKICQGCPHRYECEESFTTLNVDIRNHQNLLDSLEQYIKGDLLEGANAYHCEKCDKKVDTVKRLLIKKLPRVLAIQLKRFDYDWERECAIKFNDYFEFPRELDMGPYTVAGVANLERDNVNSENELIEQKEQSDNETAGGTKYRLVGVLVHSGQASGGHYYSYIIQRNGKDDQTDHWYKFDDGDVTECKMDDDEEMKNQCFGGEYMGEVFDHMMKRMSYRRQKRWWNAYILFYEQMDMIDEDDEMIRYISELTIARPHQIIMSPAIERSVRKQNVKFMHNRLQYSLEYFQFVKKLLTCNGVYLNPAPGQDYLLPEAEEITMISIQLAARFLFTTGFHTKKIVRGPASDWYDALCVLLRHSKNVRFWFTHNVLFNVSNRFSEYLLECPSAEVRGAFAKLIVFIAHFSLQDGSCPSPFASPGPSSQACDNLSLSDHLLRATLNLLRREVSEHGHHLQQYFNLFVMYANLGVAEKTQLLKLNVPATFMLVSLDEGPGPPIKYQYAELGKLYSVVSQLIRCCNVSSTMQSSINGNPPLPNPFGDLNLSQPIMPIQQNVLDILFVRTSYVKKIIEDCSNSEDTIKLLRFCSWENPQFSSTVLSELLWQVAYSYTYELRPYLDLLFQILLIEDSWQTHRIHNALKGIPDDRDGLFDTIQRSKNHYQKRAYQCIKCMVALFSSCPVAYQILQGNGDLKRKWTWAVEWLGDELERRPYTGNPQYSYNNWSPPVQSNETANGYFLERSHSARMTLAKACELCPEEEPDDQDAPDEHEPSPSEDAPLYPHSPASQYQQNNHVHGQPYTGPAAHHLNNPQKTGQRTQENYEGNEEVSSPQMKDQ
UniProt O00487, sequence (O00487 whole entry): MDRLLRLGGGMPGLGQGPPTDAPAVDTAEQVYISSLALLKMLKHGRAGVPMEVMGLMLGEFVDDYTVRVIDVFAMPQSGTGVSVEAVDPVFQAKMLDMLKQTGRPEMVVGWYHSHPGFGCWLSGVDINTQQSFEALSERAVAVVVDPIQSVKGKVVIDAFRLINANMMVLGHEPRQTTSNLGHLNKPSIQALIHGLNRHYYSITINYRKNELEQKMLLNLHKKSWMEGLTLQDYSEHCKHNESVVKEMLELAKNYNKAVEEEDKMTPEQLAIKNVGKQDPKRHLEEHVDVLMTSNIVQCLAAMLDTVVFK
UniProt P51784, sequence (P51784 whole entry): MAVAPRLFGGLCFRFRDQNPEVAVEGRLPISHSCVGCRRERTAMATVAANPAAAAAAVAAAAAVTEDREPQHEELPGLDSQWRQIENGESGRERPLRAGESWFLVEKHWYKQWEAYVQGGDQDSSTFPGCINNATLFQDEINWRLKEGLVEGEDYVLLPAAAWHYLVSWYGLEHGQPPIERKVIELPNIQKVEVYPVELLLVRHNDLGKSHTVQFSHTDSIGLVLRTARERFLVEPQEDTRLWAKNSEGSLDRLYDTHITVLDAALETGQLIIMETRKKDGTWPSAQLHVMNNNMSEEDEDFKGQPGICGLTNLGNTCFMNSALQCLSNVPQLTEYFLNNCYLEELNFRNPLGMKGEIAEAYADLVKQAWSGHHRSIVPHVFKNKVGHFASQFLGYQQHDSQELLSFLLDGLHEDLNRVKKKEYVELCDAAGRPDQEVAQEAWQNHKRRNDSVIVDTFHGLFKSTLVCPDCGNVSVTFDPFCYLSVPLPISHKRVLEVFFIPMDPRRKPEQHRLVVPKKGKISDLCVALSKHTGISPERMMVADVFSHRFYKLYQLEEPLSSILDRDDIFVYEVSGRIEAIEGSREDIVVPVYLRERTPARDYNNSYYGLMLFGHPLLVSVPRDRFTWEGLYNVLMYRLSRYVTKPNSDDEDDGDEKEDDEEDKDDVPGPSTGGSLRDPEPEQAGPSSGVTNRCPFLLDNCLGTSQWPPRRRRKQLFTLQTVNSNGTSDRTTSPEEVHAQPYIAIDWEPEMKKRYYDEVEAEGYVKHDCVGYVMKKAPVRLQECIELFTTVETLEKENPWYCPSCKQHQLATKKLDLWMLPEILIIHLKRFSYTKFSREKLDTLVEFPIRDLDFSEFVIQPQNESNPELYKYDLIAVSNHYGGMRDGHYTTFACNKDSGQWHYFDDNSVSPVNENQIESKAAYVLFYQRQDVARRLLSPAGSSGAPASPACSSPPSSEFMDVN

O=C(CCl)Nc1ccc(Cl)c(F)c1
inactive: USP9X -0.282 | UniProt O00487 -0.0232 | UniProt O00507 -0.588 | UniProt P51784 -0.219 | UniProt Q5T2D3 -0.339 | UniProt Q8TE49 -0.571 | UniProt Q9P2H5 -0.0638 | YOD1 -0.313
active: UniProt Q9UGI0 -1.27
